Results on 15 compounds are retold here after PubChem BioAssay (EPA / NIEHS).

SMILES strings stand for the structures. Several values for one entry are separate records, joined by “and”; a condition that tells them apart may be missing. Equal values may be shown once. Activity calls are given as the source filed them. How the source made its calls: active means hit-call score of the fitted dose curve at least 0.9, where 1 is the maximum; inactive means score below 0.9.

This assay can be described thus: CCTE_Shafer_MEA_dev_per_burst_spike_percent: CCTE's Neural Network Formation Assay for Percent of Spikes in a Burst, Shafer Lab (AID 2284032). As to the method:
CCTE_Shafer_MEA_dev assay is conducted using Axion Biosystems 48 well microelectrode array (MEA) plates and Maestro recording system. Each well of the MEA plate contains a grid of 16 microelectrodes embedded in the culture surface. Electrically active cells, such as neurons, can be cultured over the electrodes, and electrical activity in these cells can be recorded extracellularly. The spontaneous firing of neurons is captured from each electrode on a microsecond timescale providing both temporally and spatially precise data. […] The CCTE_Shafer_MEA_dev assay uses primary cultures of rat cortical neurons. Recordings are made on days post-plating 5, 7, 9 and 12. As these cultures mature over time, neural networks develop functional activity and form cohesive networks in which electrical activity can be highly coordinated. CCTE_Shafer_MEA_dev_per_burst_spike_percent is 1 of 19 assay components of the CCTE_Shafer_MEA_dev assay. It measures the percentage of spikes (action potential firings) in a single-electrode burst (temporally-clustered group of spikes) as the total number spikes in bursts divided by the total number of spikes during a recording in a microelectrode array (MEA) using Axion Biosystems Maestro 768 channel amplifier with the AxIS adaptive spike detector. The percent of spikes in bursts is averaged across the actively bursting electrodes to report a well-mean value. To collapse across multiple recordings made on days post-plating 5, 7, 9 and 12, the trapezoidal area-under-the-curve of the component is calculated.Data from the assay component CCTE_Shafer_MEA_dev_per_burst_spike_percent was analyzed into 1 assay endpoint. This assay endpoint, CCTE_Shafer_MEA_dev_per_burst_spike_percent, was analyzed in the negative analysis fitting direction relative to DMSO as the negative control and baseline of activity. Using a type of functional reporter, gain or loss-of-signal activity can be used to understand electrical activity.
On the day prior to culture, each well was coated thoroughly with 150 uL of 0.05% polyethyleneimine (PEI, Sigma Cat P3143) in 50 mM HEPES (Sigma Cat H7523) at a pH of 8. The plate was incubated at 37C for one hour. PEI was rinsed out with 500 uL of sterile water three times. Plates were stored at 4C until the day of culture. This culture was plated at a seeding density of 1.5 x 10^5 cells/well on a 48-well MEA plate, prepared as described above. Cells were administered via a 25 uL media/laminin ([…]; Sigma Cat L2020-1MG) drop directly onto the microelectrode array, as adding the cells with the laminin results in better attachment than pre-coating with laminin. After 2 hours, an additional 475 uL of cortical media was added and the cells returned to the incubator. Exposure starts at day 0 of plating and is continued over twelve days of network development until the experiment is terminated. Cells are fed with fresh medium on DIV 5 and 9, following the recordings on those days. The entire volume of media in the well is exchanged and any vehicle or compound treatment is renewed. Complete details are found in OP-NHEERL/ISTD/SBB/TJS/2015-03-r0 (available on request, email shafer.tim@epa.gov). Measurement of the electrical activity is non-invasive, and recordings can be made from the same plate over multiple different days of the culture. In cortical neurons, this allows for the measurement of extracellular action potentials over the period during which networks form in the MEA plate.
Turning to `c1cc2ccc3ccc4ccc5cccc6c(c1)c2c3c4c56`, the result was inactive. For the compound `CC1(C)S[C@@H]2[C@H](NC(=O)[C@H](N)c3ccccc3)C(=O)N2[C@H]1C(=O)O`, the compound was classed as inactive. With `c1ccc2cc3c4ccccc4c4ccccc4c3cc2c1`, the AC50 (as a rule, the concentration at which the activity in the assay is half-maximal) was 1.97 µM (active). In the case of `CN(C)C(=O)C(CCN1CCC(O)(c2ccc(Cl)cc2)CC1)(c1ccccc1)c1ccccc1`, the AC50 was 514 nM (active) and 244 nM (active) and 1.49 µM (active). With `C[C@H](CS)C(=O)N1CCC[C@H]1C(=O)O`, the compound was classed as inactive. On the same count and under the same terms, then `NC(N)=Nc1nc(CSCCC(N)=NS(N)(=O)=O)cs1`, with “inactive”. Regarding `CC[C@H](C)C(=O)O[C@H]1CCC=C2C=C[C@H](C)[C@H](CC[C@@H]3C[C@@H](O)CC(=O)O3)[C@H]21`, the AC50 was 1.4 µM (active) and 2.83 µM (active). Turning to `CN(C)CCC(c1ccc(Cl)cc1)c1ccccn1` (stereo not given), the outcome was inactive. Regarding `CC1(C)S[C@@H]2[C@H](NC(=O)[C@H](N)c3ccc(O)cc3)C(=O)N2[C@H]1C(=O)O`, the result was inactive. On to `COc1ccc2cc3[n+](cc2c1OC)CCc1cc2c(cc1-3)OCO2`, for which the AC50 is 0.145 µM (active). Consider `CNCCC(Oc1ccc(C(F)(F)F)cc1)c1ccccc1` (stereo not given), for which the AC50 is 4.19 µM (active). Take `CC(C)(C)NCC(O)c1cc(O)cc(O)c1` (stereo not given): the call was inactive.

On to `C[C@@H]1C[C@H]2[C@@H]3CCC4=CC(=O)C=C[C@]4(C)[C@@]3(F)[C@@H](O)C[C@]2(C)[C@@]1(O)C(=O)CO`, for which the compound was classed as inactive.

`Cc1c(O)cccc1C(=O)N[C@@H](CSc1ccccc1)[C@H](O)CN1C[C@H]2CCCC[C@H]2C[C@H]1C(=O)NC(C)(C)C`: the AC50 is 1.43 µM (active). With `[Cl-].[Cl-].[NH2-].[NH2-].[Pt+4]`, the compound was classed as inactive.
